Reference: article PMC5540273 (PLoS ONE, 2017)

How the values were obtained:
Details in all cases: concentration: 1 μM,replicates: in singlicate; n = 1
[1] = system: PIK3C2G
[2] = system: PIK3CA
[3] = system: PIK3CB
[4] = system: PIK3CD
[5] = system: PIK3CG
[6] = system: T1, PIK4CB
T1 construct: gene PI4KB

[7] = system: PIKFYVE
[8] = system: PIM1
[9] = system: PIM2
[10] = system: PIM3
[11] = system: PIP5K1A
[12] = system: PIP5K1C
[13] = system: PIP5K2B
[14] = system: T2, PIP5K2C
T2 construct: gene PIP4K2C

[15] = system: T3, PKAC-alpha
T3 construct: gene PRKACA

[16] = system: T4, PKAC-beta
T4 construct: gene PRKACB

[17] = system: PKMYT1
[18] = system: PKN1
[19] = system: PKN2
[20] = system: PLK1
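Also: KINOMEscan kinase panel screen.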

Row | SMILES | %Inh [1] [%] | %Inh [2] [%] | %Inh [3] [%] | %Inh [4] [%] | %Inh [5] [%] | %Inh [6] [%] | %Inh [7] [%] | %Inh [8] [%] | %Inh [9] [%] | %Inh [10] [%] | %Inh [11] [%] | %Inh [12] [%] | %Inh [13] [%] | %Inh [14] [%] | %Inh [15] [%] | %Inh [16] [%] | %Inh [17] [%] | %Inh [18] [%] | %Inh [19] [%] | %Inh [20] [%]
1 | O=C(NCC1CC1)c1ccc(-c2cc(C(=O)NC3CC3)ccc2F)cc1 [GW810445] | 0 | 0 | 0 | 0 | 0 | 0 | 6 | 9 | 0 | 0 | 54 | 0 | 0 | 22 | 7 | 0 | 0 | 0 | 0 | 6
2 | NC(=O)c1ccc(-c2cc3ncnc(SCC(=O)O)c3s2)cc1 | 20 | 0 | 15 | 0 | 0 | 0 | 42 | 7 | 22 | 22 | 0 | 93 | 6 | 72 | 0 | 0 | 0 | 0 | 4 | 0
3 | O=C(Nc1cccc(Oc2ccc3nccn3n2)c1)Nc1cccc(C(F)(F)F)c1 | 0 | 0 | 0 | 5 | 18 | 0 | 0 | 0 | 10 | 0 | 6 | 37 | 14 | 35 | 66 | 63 | 0 | 0 | 31 | 38
4 | COc1ccc(Nc2nccc(N3CCC(NC(=O)c4cccc(C#N)c4)C3)n2)cc1 (centres unmarked) [GSK1379730] | 0 | 0 | 0 | 25 | 0 | 0 | 0 | 0 | 0 | 0 | 4 | 35 | 0 | 23 | 12 | 9 | 0 | 37 | 0 | 0
5 | CS(=O)(=O)Nc1ccc(-c2ccnc3[nH]ccc23)cc1 [GSK993273] | 3 | 0 | 0 | 8 | 7 | 10 | 0 | 28 | 0 | 12 | 57 | 29 | 55 | 89 | 84 | 85 | 0 | 21 | 18 | 0
6 | COC(=O)c1cccc(NC(=O)NC2CCN(c3ccnc(NCc4ccc(F)cc4)n3)CC2)c1 [GSK1379860] | 0 | 0 | 0 | 61 | 0 | 0 | 57 | 0 | 0 | 0 | 0 | 20 | 19 | 2 | 0 | 0 | 0 | 32 | 0 | 0
7 | COc1cc2ncn(-c3cc(OCC4CCCCC4)c(C(N)=O)s3)c2cc1OC [GSK204559] | 38 | 0 | 0 | 0 | 5 | 0 | 0 | 0 | 0 | 11 | 0 | 61 | 12 | 11 | 9 | 0 | 2 | 24 | 0 | –
8 | O=C(Nc1ccccc1)c1cccc(Oc2ccc3nccn3n2)c1 | 6 | 0 | 0 | 11 | 0 | 68 | 0 | 0 | 5 | 0 | 0 | 23 | 15 | 14 | 5 | 0 | 0 | 26 | 29 | 36
9 | O=C(Nc1cccc(C(F)(F)F)c1)c1cccc(Oc2ccc3nccn3n2)c1 | 13 | 98.1 | 0 | 17 | 94.2 | 39 | 0 | 0 | 7 | 0 | 0 | 17 | 14 | 10 | 17 | 7 | 9 | 81 | 0 | 50
10 | C[C@@H](Oc1cc(-n2cnc3ccc(-c4ccncc4)cc32)sc1C(N)=O)c1ccccc1Cl [GSK483724] | 6 | 53 | 68 | 87 | 97.7 | 79 | 95.1 | 46 | 64 | 23 | 0 | 85 | 13 | 81 | 13 | 5 | 0 | 17 | 10 | –
11 | O=C(NOCC1CC1)c1cc(Br)c(F)c(F)c1Nc1ccc(I)cc1Cl | 0 | 0 | 0 | 0 | 0 | 0 | 41 | 0 | 9 | 1 | 4 | 43 | 4 | 36 | 9 | 0 | 0 | 9 | 0 | 0
12 | FC(F)(F)c1cc(Br)cc(Nc2nccc(-c3cnn4ncccc34)n2)c1 [GW810578] | 25 | 3 | 16 | 51 | 10 | 30 | 10 | 25 | 0 | 23 | 0 | 3 | 0 | 94.2 | 17 | 0 | 1 | 12 | 27 | 9
13 | CNC(=O)c1ccccc1Nc1nc(Nc2cccc(CS(C)(=O)=O)c2)ncc1C.O=CO [GSK1520489] | 0 | 0 | 0 | 0 | 20 | 12 | 0 | 18 | 0 | 0 | 55 | 52 | 84 | 79 | 11 | 28 | 84 | 56 | 2 | 97.9
14 | Cc1cccc(-c2nc(Nc3ccncc3)c3sccc3n2)n1 [GW869641] | 40 | 33 | 28 | 46 | 23 | 31 | 86 | 27 | 3 | 13 | 4 | 61 | 3 | 45 | 25 | 38 | 3 | 1 | 12 | 33
15 | CC(=O)Nc1nc2cnc(Nc3cc(NC(=O)c4cccc(CC(C)(C)C#N)c4)ccc3C)nc2s1 | 60 | 11 | 66 | 54 | 8 | 27 | 0 | 16 | 8 | 22 | 0 | 4 | 33 | 53 | 13 | 0 | 20 | 21 | 0 | 7
16 | C[C@@H](Oc1cc(-n2cnc3cc(-c4ccncc4)ccc32)sc1C(N)=O)c1ccccc1Cl [GSK479719] | 0 | 0 | 0 | 0 | 0 | 0 | 27 | 0 | 0 | 0 | 0 | 58 | 21 | 29 | 0 | 0 | 0 | 15 | 44 | –
17 | Cn1ccc2ncnc(Oc3ccc(NC(=O)Nc4cncc(C(F)(F)F)c4)c(Cl)c3)c21 | 0 | 0 | 0 | 0 | 0 | 0 | 0 | 3 | 1 | 0 | 29 | 20 | 6 | 0 | 0 | 0 | 6 | 0 | 0 | 0
18 | C[C@@H]1CNc2c(sc3ccc4nc(-c5ccc(O)cc5)ccc4c23)C(=O)N1 | 28 | 5 | 34 | 39 | 11 | 0 | 18 | 37 | 93.7 | 72 | 3 | 18 | 78 | 13 | 4 | 5 | 2 | 0 | 16 | 0
19 | Cn1ccc2ncnc(Oc3ccc(NC(=O)Nc4ccnc(C(F)(F)F)c4)c(Cl)c3)c21 | 13 | 0 | 0 | 0 | 0 | 0 | 7 | 5 | 3 | 0 | 13 | 0 | 15 | 0 | 0 | 0 | 3 | 0 | 0 | 0
20 | COc1cccc(CNC(=O)NC2CCN(c3ccnc(Nc4cc(OC)c(OC)c(OC)c4)n3)C2)c1 (centres unmarked) [GSK1379765] | 0 | 0 | 83 | 35 | 0 | 67 | 0 | 0 | 0 | 0 | 52 | 68 | 14 | 90.3 | 0 | 0 | 8 | 36 | 0 | 0
21 | C[C@@H](Oc1cc(-n2cnc3cc(-c4cnn(C)c4)ccc32)sc1C(N)=O)c1ccccc1Cl [GSK580432] | 0 | 0 | 0 | 32 | 24 | 0 | 61 | 20 | 0 | 18 | 0 | 38 | 37 | 3 | 2 | 0 | 15 | 0 | 72 | –
